# Assay results reported in PubChem BioAssay AID1259245 (Vanderbilt High Throughput Screening Facility, 2017).
# Out of some 40,000 compounds screened, about 1,400 (3.5%) were called active.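 The calls were made as follows: active = any of four per-well response measures lying three or more SD from its plate-wide compound average, in either direction; inactive = the rest, inconclusive results apart.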 The sample as a whole holds a higher share of actives than the screen did.
# Target: Voltage-dependent calcium channel gamma-2 subunit (Mus musculus) + Glutamate receptor 2 (Rattus norvegicus) (UniProt O88602+P19491)
# Test: modulators of GluA2-stargazin AMPA receptor complexes, primary screen, cell-based, membrane potential dye (AID 1259245)
# Details: HEK293 GluA2+stargazin, membrane potential dye (FDSS), glutamate EC50, at 30 µM, hits were called plate by plate, in both directions; compound max-min signal: compound-alone response (agonism); glutamate slope, % of max: measured here: glutamate response slope, % max
# Sequence of Voltage-dependent calcium channel gamma-2 subunit (Mus musculus) + Glutamate receptor 2 (Rattus norvegicus) (O88602 whole entry, looked up): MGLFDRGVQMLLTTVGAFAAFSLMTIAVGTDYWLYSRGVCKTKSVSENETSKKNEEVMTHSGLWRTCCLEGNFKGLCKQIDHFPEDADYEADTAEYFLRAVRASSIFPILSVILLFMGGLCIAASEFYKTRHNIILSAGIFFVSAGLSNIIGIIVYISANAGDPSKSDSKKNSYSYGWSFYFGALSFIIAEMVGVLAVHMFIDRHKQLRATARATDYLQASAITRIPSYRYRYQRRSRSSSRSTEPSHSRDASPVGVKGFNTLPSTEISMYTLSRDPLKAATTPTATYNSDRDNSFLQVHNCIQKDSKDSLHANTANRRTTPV
# Sequence of Voltage-dependent calcium channel gamma-2 subunit (Mus musculus) + Glutamate receptor 2 (Rattus norvegicus) (P19491 whole entry, looked up): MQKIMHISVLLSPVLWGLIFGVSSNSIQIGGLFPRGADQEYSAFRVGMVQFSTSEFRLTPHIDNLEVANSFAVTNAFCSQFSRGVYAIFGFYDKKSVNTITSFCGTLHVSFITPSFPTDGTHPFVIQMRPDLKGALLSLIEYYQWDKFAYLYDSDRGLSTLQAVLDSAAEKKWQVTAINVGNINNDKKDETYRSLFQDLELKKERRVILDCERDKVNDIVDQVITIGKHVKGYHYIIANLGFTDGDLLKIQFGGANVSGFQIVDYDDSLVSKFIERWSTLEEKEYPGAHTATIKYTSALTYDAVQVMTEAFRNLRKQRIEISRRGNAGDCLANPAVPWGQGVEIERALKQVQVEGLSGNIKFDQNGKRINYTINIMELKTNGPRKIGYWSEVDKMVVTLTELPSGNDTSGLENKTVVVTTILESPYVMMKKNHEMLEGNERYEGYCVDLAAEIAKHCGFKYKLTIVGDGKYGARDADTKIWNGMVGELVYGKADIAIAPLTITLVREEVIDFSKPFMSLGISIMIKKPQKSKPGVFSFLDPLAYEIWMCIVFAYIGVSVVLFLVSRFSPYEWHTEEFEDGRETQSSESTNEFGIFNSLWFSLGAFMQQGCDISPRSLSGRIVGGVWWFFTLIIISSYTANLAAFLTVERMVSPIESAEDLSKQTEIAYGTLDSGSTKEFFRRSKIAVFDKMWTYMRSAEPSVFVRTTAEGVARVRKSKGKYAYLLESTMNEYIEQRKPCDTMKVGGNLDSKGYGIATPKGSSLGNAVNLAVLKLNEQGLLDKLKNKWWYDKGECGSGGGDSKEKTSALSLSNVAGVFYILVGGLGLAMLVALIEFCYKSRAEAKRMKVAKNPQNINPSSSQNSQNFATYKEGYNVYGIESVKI
Structure (SMILES),compound max-min signal,"glutamate response, % of max","glutamate slope, % of max [%]"
COc1ccc(Cl)c2sc(N(CCCN3CCOCC3)C(=O)c3ccno3)nc12,0.17,19.9% (active),29.3
Cc1cccc(C)c1NC(=O)Cn1c(=O)n(C(C)C)c(=O)c2nscc21,0.121,32.1% (active),45.8
COC(=O)c1cc(OC)c(OC)cc1NC(=O)c1cc(C)oc1C,0.112,34.9% (inactive),55.7
COc1ccc(C(=O)Cn2nc(-c3ccco3)c3sc(N4CCOCC4)nc3c2=O)cc1OC,0.102,27.5% (inactive),57
COc1ccc(NC(=O)COc2ccccc2F)cc1N1CCCCC1=O,0.0429,20.8% (inactive),35.3
CCOc1ccccc1NC(=O)Cn1nc(-c2cc(C)c(C)cc2C)ccc1=O,0.0944,64% (inactive),97.5
CCS(=O)(=O)N1CCCc2ccc(NS(=O)(=O)c3cc(Cl)ccc3OC)cc21,0.119,44.4% (inactive),80.9
O=S(=O)(c1cccs1)N1CCC(c2ccsc2)CC1,0.115,35.3% (inactive),65.4
COc1ccc(C(=O)NCCOc2ccc(-c3ccc(F)cc3)nn2)c(OC)c1,0.0424,40.3% (inactive),60.6
COc1ccc2c(=O)c(Oc3ccc(C(=O)Nc4cccnc4)cc3)c(C)oc2c1,0.137,24.4% (inactive),41.6
c1nc(N2CCN(Cc3ccc4c(c3)OCO4)CC2)c2c3c(sc2n1)CCCC3,0.0914,49% (inactive),68.7
O=C(Nc1c2c(nn1-c1ccc(F)cc1)CSC2)C(=O)N1CCCCCC1,0.071,32% (active),43.4
CCS(=O)(=O)N1CCCc2ccc(NS(=O)(=O)c3cc(C)c(C)cc3OC)cc21,0.0618,43.6% (inactive),69.1
Cc1cc(C)cc(-n2c(SCC#N)nc3cc(C(=O)NC4CCCC4)ccc3c2=O)c1,0.127,50.2% (inactive),72.1
COCCCNc1nc2c(c(=O)n(C)c(=O)n2C)n1CC(O)COc1ccc(C)c(C)c1 (stereo not drawn),0.0698,46.2% (inactive),75.7
CCCNC(=O)Cn1c(=O)c2c(N3CCN(C(=O)c4ccco4)CC3)c(C)cnc2n(C)c1=O,0.127,48.2% (inactive),70
COCCn1c(=NC(=O)c2cc(C)no2)sc2cc(SC)ccc21,0.152,31.8% (inactive),54.7
O=C(NC1CCCCCC1)c1ccc(S(=O)(=O)c2ccccc2)nc1,0.0387,28.2% (inactive),47.7
COCC(C)(O)CNC(=O)c1cc(C)oc1C (stereo not drawn),0.0874,39.3% (inactive),66.3
COc1cccc(-n2nnc3c(N4CCN(C(=O)c5c(OC)cccc5OC)CC4)ncnc32)c1,0.0804,29.1% (inactive),53.7
Cc1cnc2c(c1SCC(=O)O)c(=O)n(C)c(=O)n2C,0.0266,30.3% (inactive),58
O=C(Nc1cccc(N2CCCCC2=O)c1)c1cc([N+](=O)[O-])ccc1Cl,0.113,24.4% (inactive),52.2
Cc1c(C)n2c3c(=O)n(C/C=C/c4ccccc4)c(=O)n(C)c3nc2n1-c1ccccc1O,0.0773,13.8% (inactive),35.4

Structure (SMILES),compound max-min signal,"glutamate response, % of max","glutamate slope, % of max [%]"
CC(O)(CNC(=O)NCc1ccc(F)cc1)c1ccc(-c2ccccc2)cc1 (stereo not drawn),0.113,15.8% (inactive),57.2
Cc1cc(Cl)cc2sc(N(CC3CCCO3)C(=O)CN(C)S(C)(=O)=O)nc12 (stereo not drawn),0.075,26.5% (inactive),51.3
O=C(Nc1cccs1)N1CCC(c2nnc(-c3ccc(F)cc3)o2)CC1,0.0749,44.9% (inactive),64.6
COC(=O)c1ccc2c(=O)n(Cc3ccc(C(=O)N4CCCCCC4)cc3)c(=S)[nH]c2c1,0.108,50.5% (inactive),81
Cn1cnc2cc(OC(=O)c3ccc(=O)[nH]n3)ccc21,0.276,33% (active),52.5
CC(=O)N1CCN(c2ccnc3c2c(=O)n(CC(=O)NCc2ccco2)c(=O)n3C)CC1,0.103,49.5% (inactive),74.3
Cc1ccc(F)cc1NC(=O)CSc1ncc(S(=O)(=O)c2ccc(Cl)s2)c(N)n1,0.162,28.9% (inactive),52.4
CC(=O)Nc1cccc(NC(=O)C(=O)NCC2CCN(Cc3ccco3)CC2)c1,0.0762,50.2% (inactive),68.9
CC(=O)NCCn1ncc2c(N3CCOCC3)ncnc21,0.0821,32.3% (inactive),59.3
COc1ccc(Cl)cc1NC(=O)Nc1cc(N2CCCS2(=O)=O)ccc1C,0.0964,36.6% (inactive),48.9
COc1ccc2nc(N(CCN3CCOCC3)C(=O)c3ccc([N+](=O)[O-])o3)sc2c1,0.173,42.6% (active),68.7
CC(C)C(=O)Nc1ccc(SCC(=O)c2ccccc2)nn1,0.113,25.4% (inactive),42.3
CCOCCn1c(=O)c2c(nc3n2CCCN3c2ccc(Br)cc2)n(C)c1=O,0.127,46.2% (inactive),67.4
Cc1c(Cl)ccc2sc(N(Cc3ccccn3)C(=O)Cc3ccc(S(C)(=O)=O)cc3)nc12,0.0569,22.1% (inactive),54.5
CCC(C)c1ccccc1OCC(O)CN (stereo not drawn),0.0631,21.1% (inactive),39.8
Cc1ccc2cc(CNc3ccccc3)c(=O)n(CC(=O)Nc3ccccc3C)c2c1,0.0993,29.6% (inactive),44.3
O=S(=O)(c1ccc2c(c1)CCCC2)N1CCN(c2ccc3nncn3n2)CC1,0.0592,23.2% (inactive),46.1
O=C(NC(C(=O)N1CCCCC1)C12CC3CC(CC(C3)C1)C2)c1ccc(F)cc1 (stereo not drawn),0.0524,56.1% (active),79.2
COc1ccc2nc(N(CCN3CCOCC3)C(=O)c3cc4cc([N+](=O)[O-])ccc4s3)sc2c1,0.0573,31% (inactive),45.5
COc1ccc(C)cc1S(=O)(=O)Nc1cc(Cl)ccc1O,0.201,17.5% (active),33.4
COc1cc(NC(=O)CSC2=NC3(CCCC3)N=C2c2ccccc2)cc(OC)c1,0.0812,57.8% (active),80.4
CCOC(=O)c1csc(NC(=O)Cn2cnc(C)cc2=O)n1,0.0863,36.3% (inactive),51.4
O=C(/C=C/c1cccs1)NCC1CCN(C(=O)COc2ccccc2)CC1,0.0649,42% (inactive),61.3
